In PubChem BioAssay (NCATS) one finds Potency data, which are given here for 23 compounds.

Assay [1] in a line: Quantitative High-Throughput drug screen in 47 multiple myeloma cell lines against the NCATS MIPE library collection: KMS20_JCRB cell viability assay (AID 1918973). Also: nearly all actives have a fitted effect of over 45% in size. The method in brief: (§1)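 Relative luminescence from CellTiter-Glo served as the viability signal, referenced to DMSO-treated (100%) and cell-free medium (0%) controls. Treatment lasted 48 hours at 37C with 500 cells per well.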

The nature of assay [2]: Quantitative High-Throughput drug screen in 47 multiple myeloma cell lines against the NCATS MIPE library collection: KMS21BM_JCRB cell viability assay (AID 1918974). The conditions noted are these: ATP luminescence, 48 h; viability: at 45.8 µM (top of the series). In short, it runs like this: as §1
Assay [3] can be described thus: Quantitative High-Throughput drug screen in 47 multiple myeloma cell lines against the NCATS MIPE library collection: MMM1_PLB cell viability assay (AID 1918976). Also: nearly all actives have a fitted effect of over 35% in size. The method in brief: (§2)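 ATP-based CellTiter-Glo luminescence after 48 h drug exposure (37 °C, 5% CO2) of 500 myeloma cells per well. DMSO-only wells set 100% viability, media-only wells 0%; MIPE 4.0 library added by pin tool.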

The nature of assay [4]: Quantitative High-Throughput drug screen in 47 multiple myeloma cell lines against the NCATS MIPE library collection: MOLP8_DSMZ cell viability assay (AID 1918977). Also: nearly all actives have a fitted effect of over 45% in size. In short, it runs like this:
as §2

Assay [5] in a line: Quantitative High-Throughput drug screen in 47 multiple myeloma cell lines against the NCATS MIPE library collection: MM1R_ATCC cell viability assay (AID 1918981). Also: nearly all actives have a fitted effect of over 35% in size. In short, it runs like this:
as §2

Assay [6] can be described thus: Quantitative High-Throughput drug screen in 47 multiple myeloma cell lines against the NCATS MIPE library collection: KMS26_JCRB cell viability assay (AID 1918975). Also: nearly all actives have a fitted effect of over 45% in size. The method in brief: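 Luminescent ATP measurement with CellTiter-Glo gives viability, scaled between DMSO-only wells (100%) and media-only wells (0%). Cells, 500 per well, faced library compounds for 48 hours at 37C.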

The nature of assay [7]: Quantitative High-Throughput drug screen in 47 multiple myeloma cell lines against the NCATS MIPE library collection: NCIH929_DSMZ cell viability assay (AID 1918978). Also: nearly all actives have a fitted effect of over 35% in size. The method in brief: as §2
A short description of assay [8]: Quantitative High-Throughput drug screen in 47 multiple myeloma cell lines against the NCATS MIPE library collection: MM1S_ATCC cell viability assay (AID 1918980). Also: nearly all actives have a fitted effect of over 45% in size. The method in brief:
as §2

A short description of assay [9]: Quantitative High-Throughput drug screen in 47 multiple myeloma cell lines against the NCATS MIPE library collection: OCIMY1_PLB cell viability assay (AID 1918979). Also: nearly all actives have a fitted effect of over 35% in size. The method in brief: as §2

Records with an inconclusive call do not appear. The source made the active and inactive calls. Calls follow the shape of the dose curve; as a rule, active = well fitted curve in the direction sought with a large enough effect; inconclusive = small, poorly fitted or top-dose-only effect, or another doubt; inactive = no such curve, though single readings can be large; an effect the other way counts as inactive or inconclusive.
Potency is read from the fitted curve at half-maximal effect.

Regarding `CCc1cccc(CC)c1NC(=O)N1Cc2[nH]nc(NC(=O)c3ccc(N4CCN(C)CC4)cc3)c2C1`, the Potency is 14.8 µM (active) in assay [1], 3.72 µM (active) in [2], 16.6 µM (active) in [4] and 14.8 µM (active) in assay [5]. Besides, the Potency result in assay [3] was “inactive”.
`CCC[C@H](Nc1nc(-c2ccc(NC(=O)NCC)c(OC)c2)ncc1C)c1cccnc1`: the Potency in assay [6] is 0.0209 µM (active); in assay [3], 0.0209 µM (active); in [7] it was 0.0074 µM (active); in [8], 0.0209 µM (active); in assay [5], 0.0187 µM (active).
As to `CCOC(=O)c1c(CSc2ccccc2)n(C)c2cc(Br)c(O)c(CN(C)C)c12`, the Potency in assay [6] is 11.8 µM (active); in assay [3] it was 18.7 µM (active); in assay [4], 5.9 µM (active); in assay [9] it was 16.6 µM (active); in [8], 20.9 µM (active). Also, the Potency entry in [7] was “inactive”.
As to `CC(C)(C)c1[nH]cnc1C=c1[nH]c(=O)c(=Cc2ccccc2)[nH]c1=O`, the Potency in assay [6] is 0.0241 µM (active); in [3] it was 15.2 µM (active); in assay [7], 0.0215 µM (active).
As for `Cn1cnc(-c2cc3nccc(Oc4ccc(NC(=S)NC(=O)Cc5ccccc5)cc4F)c3s2)c1`, in [1], the Potency is 13.2 µM (active). In addition, the Potency result in assay [4] and in assay [9] was “inactive” in each case.
With `CC[C@@H]([C@H](C)O)n1ncn(-c2ccc(N3CCN(c4ccc(OCC5CO[C@@](Cn6cncn6)(c6ccc(F)cc6F)C5)cc4)CC3)cc2)c1=O` (stereo not given in full), the Potency entry in assay [1] and in assay [8] was “inactive” each time. Also, the Potency in assay [3] was 16.6 µM (active).
Turning to `C[C@@H](O)[C@H]1C(=O)N2C(C(=O)OCOC(=O)C(C)(C)C)=C(SC3CN(C4=NCCS4)C3)[C@H](C)[C@H]12`, the Potency result in [6], in assay [4] and in assay [7] was “inactive” in each case. The Potency in assay [5] is 16.6 µM (active).
Consider `Cc1cc(-c2ncc(CC(=O)Nc3ccc(-c4cnccn4)cn3)cc2C)ccn1`, for which the Potency is 18.7 µM (active) in assay [2], 16.6 µM (active) in assay [3] and 18.7 µM (active) in assay [8]. Moreover, the Potency entry in assay [9] is “inactive”.
In the case of `N#Cc1c(N(CC(=O)O)CC(=O)O)sc(C(=O)O)c1CC(=O)O`, the Potency in assay [1] was 16.6 µM (active). Besides, the Potency result in assay [9] is “inactive”.
In the case of `C#C[C@]1(O)CC[C@H]2[C@H]3CCc4cc(OC)ccc4[C@H]3CC[C@@]21C`, the results for the Potency in assay [6], in assay [3] and in assay [8] were 2.64 µM (active), 18.7 µM (active) and 20.9 µM (active), respectively. For the same compound, the Potency entry in [4] and in assay [9] was “inactive” in each case.
With `CCNC(=O)c1noc(-c2cc(C(C)C)c(O)cc2O)c1-c1ccc(CN2CCOCC2)cc1`, the results for the Potency in assay [1], in assay [7] and in assay [8] were 0.0209 µM (active), 0.0418 µM (active) and 0.0332 µM (active), respectively.
On to `FC(F)(F)c1ccc(C=Cc2nc(COc3ccc(CCCCn4ccnn4)cc3)co2)cc1`, for which the Potency in assay [6] is 0.0019 µM (active); in assay [7] it was 0.0235 µM (active).
As for `CO[C@H]1O[C@@H]2O[C@@]3(C)CC[C@@H]4[C@@H](C)CC[C@@H]([C@H]1C)[C@@]24OO3`, the Potency result in [6], in assay [9] and in [8] was “inactive” in each case. In addition, the Potency in assay [3] is 3.72 µM (active); in assay [7], 0.833 µM (active); in assay [5], 10.5 µM (active).
Consider `CN(C)S(=O)(=O)c1ccc2c(c1)C(=Cc1cc3c([nH]1)CCCC3)C(=O)N2`, for which the Potency is 10.5 µM (active) in assay [1]; 18.7 µM (active) in [3]; 18.7 µM (active) in [7]; 20.9 µM (active) in assay [8]; 2.96 µM (active) in [5].
As to `Cc1nc(C(=O)NCC(=O)O)c(O)c2ccc(Oc3ccccc3)cc12`, the Potency entry in assay [6], in assay [7] and in assay [5] was “inactive” each time. The Potency in assay [3] is 0.0053 µM (active).
Consider `CCN(CCO)CCCOc1ccc2c(Nc3cc(CC(=O)Nc4cccc(F)c4)[nH]n3)ncnc2c1`, for which the Potency result in [1], in assay [4], in assay [9] and in [8] was “inactive” each time.
Consider `CCN1CCN(c2ccc(Nc3cc(N(C)C(=O)Nc4c(Cl)c(OC)cc(OC)c4Cl)ncn3)cc2)CC1`, for which the Potency in [1] was 2.09 µM (active). Also, the Potency entry in assay [7] and in assay [9] was “inactive” in each case.
In the case of `N=C1SC(=Cc2ccc(-c3ccc4c(c3)C(=O)NC4=O)o2)C(=O)N1c1ccc(Br)cc1`, the Potency in assay [6] is 4.18 µM (active); in [3], 3.32 µM (active); in [4], 3.72 µM (active); in assay [9] it was 4.18 µM (active); in assay [8] it was 26.4 µM (active); in [5], 4.18 µM (active).
`Nc1ccc(-c2ccc3ncc4ccc(=O)n(-c5cccc(C(F)(F)F)c5)c4c3c2)cn1`: the Potency in assay [6] was 0.0296 µM (active); in assay [3] it was 0.0066 µM (active); in assay [4] it was 0.0059 µM (active); in assay [9], 0.0235 µM (active); in assay [8] it was 0.0105 µM (active).
For `Cc1ccc2c(c1)C(=O)[C@]1(O)CCN(c3ccccc3)C1=N2`, the Potency in assay [1] is 2.96 µM (active). Further, the Potency result in assay [3] and in assay [7] was “inactive” throughout.
Regarding `CN1CCc2c(n(Cc3ccc(C(=O)NO)cc3)c3ccccc23)C1`, the Potency is 14.8 µM (active) in assay [6]; 14.8 µM (active) in assay [3]; 18.7 µM (active) in assay [4]; 16.6 µM (active) in [7]; 18.7 µM (active) in assay [9]; 16.6 µM (active) in assay [8]. In addition, the Potency in assay [5] is 18.7 µM (active).
As to `CCC(=O)N1CCN(c2ccc(-n3c(=O)ccc4cnc5ccc(-c6cnc7ccccc7c6)cc5c43)cc2C(F)(F)F)CC1`, the figures for the Potency in assay [2], in assay [8] and in assay [5] were 0.0372 µM (active), 0.0662 µM (active) and 0.0372 µM (active), respectively.
In the case of `Cn1c(=O)c(-c2c(Cl)cccc2Cl)cc2cnc(Nc3cccc(C(=O)O)c3)nc21`, the Potency in [2] is 0.0833 µM (active); in assay [6], 3.32 µM (active); in assay [5], 9.35 µM (active). Also, in [7], the Potency entry was “inactive”.
